Assays:
Assay in all cases: DAPPL (digital affinity profiling via proximity ligation, sequencing); 10 mM Tris-HCl pH 7.5, 50 mM NaCl, 1 mM DTT, 4% glycerol, room temperature, 30 min; GST-TFs on glutathione beads, 16-mer random dsDNA library, 0.1% formaldehyde crosslink after washing; high values mean tight binding
Details in all cases: protein: recombinant; tags: N-terminal GST; dsDNA, one strand shown
FLI1 = molecular target: T1, FLI1 (Homo sapiens, UniProt Q01543 1-452)
T1 sequence: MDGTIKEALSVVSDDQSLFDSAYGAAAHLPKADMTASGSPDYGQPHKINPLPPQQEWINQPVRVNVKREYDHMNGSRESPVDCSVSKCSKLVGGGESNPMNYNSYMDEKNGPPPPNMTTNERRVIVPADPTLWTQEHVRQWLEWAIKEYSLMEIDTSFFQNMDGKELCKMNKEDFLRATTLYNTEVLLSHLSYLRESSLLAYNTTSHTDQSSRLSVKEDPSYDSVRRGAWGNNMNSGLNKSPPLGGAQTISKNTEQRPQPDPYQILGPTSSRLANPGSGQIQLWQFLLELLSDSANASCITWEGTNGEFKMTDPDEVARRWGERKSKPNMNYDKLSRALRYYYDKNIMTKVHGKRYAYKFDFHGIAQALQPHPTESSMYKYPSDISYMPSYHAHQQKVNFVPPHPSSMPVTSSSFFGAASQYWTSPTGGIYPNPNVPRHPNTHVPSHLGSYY
In short: (§1)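 The binding signal reported is, for every hexamer, its read frequency for a factor over its read frequency for the tag-only sample. Reads came from pools of yeast-expressed, GST-fused human transcription factors on glutathione beads, barcoded with DNA and mixed with that sample, which were incubated with 200 nmole of a random double-stranded 16-mer DNA library in Tris/NaCl/DTT/glycerol buffer at room temperature for 30 min. After washing, the pools were crosslinked with 0.1% formaldehyde, proximity-ligated with BsaI/T4 ligase for 1 h at 37 °C, PCR-amplified and sequenced on an Illumina NextSeq500.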

ELK1 = molecular target: T2, ELK1 (Homo sapiens, UniProt P19419 1-428)
T2 sequence: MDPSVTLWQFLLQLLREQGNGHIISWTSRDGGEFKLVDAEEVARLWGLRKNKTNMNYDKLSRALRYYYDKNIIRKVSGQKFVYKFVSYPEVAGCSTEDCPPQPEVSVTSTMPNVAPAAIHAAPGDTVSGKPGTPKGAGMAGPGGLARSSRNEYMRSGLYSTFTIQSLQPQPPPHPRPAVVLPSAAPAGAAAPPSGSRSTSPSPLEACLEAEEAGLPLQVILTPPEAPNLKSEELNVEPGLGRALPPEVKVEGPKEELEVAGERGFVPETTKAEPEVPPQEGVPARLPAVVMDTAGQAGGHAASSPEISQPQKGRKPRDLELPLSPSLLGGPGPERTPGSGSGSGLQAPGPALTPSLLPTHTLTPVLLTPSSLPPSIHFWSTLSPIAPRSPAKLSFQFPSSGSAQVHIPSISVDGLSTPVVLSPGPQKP
In short: as §1

GABPA = molecular target: T3, GABPA (Homo sapiens, UniProt Q06546 1-454)
T3 sequence: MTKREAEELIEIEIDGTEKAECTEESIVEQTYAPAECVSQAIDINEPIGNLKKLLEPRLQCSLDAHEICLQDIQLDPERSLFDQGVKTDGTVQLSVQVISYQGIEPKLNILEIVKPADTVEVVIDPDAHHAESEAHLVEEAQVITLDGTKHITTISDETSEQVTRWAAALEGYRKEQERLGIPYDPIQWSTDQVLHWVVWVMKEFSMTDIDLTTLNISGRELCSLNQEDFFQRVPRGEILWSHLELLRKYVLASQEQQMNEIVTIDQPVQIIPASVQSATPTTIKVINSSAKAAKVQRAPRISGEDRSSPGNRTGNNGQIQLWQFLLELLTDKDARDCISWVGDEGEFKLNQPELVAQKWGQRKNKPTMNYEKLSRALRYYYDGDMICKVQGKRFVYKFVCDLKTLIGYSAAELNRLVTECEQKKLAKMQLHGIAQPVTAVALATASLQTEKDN
In short: as §1

ERG = molecular target: T4, ERG (Homo sapiens, UniProt P11308 1-479)
T4 sequence: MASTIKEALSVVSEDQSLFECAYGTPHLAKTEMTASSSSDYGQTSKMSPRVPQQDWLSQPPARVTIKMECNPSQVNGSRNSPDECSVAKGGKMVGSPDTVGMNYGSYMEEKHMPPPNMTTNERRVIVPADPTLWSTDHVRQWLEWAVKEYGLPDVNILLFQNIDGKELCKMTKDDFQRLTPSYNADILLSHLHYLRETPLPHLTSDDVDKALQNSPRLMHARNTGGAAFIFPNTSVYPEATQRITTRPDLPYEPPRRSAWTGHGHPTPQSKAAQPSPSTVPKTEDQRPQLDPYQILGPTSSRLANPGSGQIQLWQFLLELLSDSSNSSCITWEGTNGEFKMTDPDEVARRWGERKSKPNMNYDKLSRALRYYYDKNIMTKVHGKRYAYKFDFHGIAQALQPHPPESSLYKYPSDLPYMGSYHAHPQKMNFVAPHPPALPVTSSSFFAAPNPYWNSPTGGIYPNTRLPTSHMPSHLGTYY
In short: as §1

ELF1 = ELF1 (Homo sapiens, UniProt P32519 1-619)
Chain of ELF1 (P32519 whole entry): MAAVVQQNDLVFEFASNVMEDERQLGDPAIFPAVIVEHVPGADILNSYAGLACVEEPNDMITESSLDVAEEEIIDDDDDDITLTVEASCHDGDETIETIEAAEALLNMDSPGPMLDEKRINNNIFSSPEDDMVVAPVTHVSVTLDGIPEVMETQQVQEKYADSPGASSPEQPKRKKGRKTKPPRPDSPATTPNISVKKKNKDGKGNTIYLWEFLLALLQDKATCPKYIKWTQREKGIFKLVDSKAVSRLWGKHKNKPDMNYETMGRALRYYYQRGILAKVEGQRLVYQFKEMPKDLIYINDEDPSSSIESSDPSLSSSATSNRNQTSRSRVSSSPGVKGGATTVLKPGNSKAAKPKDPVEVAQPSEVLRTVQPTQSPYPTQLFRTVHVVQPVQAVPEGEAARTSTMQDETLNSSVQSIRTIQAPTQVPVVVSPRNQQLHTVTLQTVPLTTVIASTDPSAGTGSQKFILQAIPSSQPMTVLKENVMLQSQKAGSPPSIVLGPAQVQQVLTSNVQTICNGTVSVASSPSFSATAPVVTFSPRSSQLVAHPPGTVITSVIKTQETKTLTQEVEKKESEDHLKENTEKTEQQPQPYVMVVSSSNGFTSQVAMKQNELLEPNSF
In short: as §1

EHF = molecular target: T5, EHF (Homo sapiens, UniProt Q9NZC4 1-300)
T5 sequence: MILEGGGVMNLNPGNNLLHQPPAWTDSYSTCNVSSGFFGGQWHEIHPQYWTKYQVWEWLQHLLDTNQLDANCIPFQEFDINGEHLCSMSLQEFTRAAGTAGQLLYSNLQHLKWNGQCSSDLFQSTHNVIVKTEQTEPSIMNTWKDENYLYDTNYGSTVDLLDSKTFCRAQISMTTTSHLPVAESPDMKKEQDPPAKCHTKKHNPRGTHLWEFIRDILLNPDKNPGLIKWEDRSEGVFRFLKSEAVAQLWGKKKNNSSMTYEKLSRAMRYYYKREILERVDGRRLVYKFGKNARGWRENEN
In short: as §1

SPI1 = SPI1 (Homo sapiens, UniProt P17947 1-270)
In short: as §1

SPIB = SPIB (Homo sapiens, UniProt Q01892 1-262)
Chain of SPIB (Q01892 whole entry): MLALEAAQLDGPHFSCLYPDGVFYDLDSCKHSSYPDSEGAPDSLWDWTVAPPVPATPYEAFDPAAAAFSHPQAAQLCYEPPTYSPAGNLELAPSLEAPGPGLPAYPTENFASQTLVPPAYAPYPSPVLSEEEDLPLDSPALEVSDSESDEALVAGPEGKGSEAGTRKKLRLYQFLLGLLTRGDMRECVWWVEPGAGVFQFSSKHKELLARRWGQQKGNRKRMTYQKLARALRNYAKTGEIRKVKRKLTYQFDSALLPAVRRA
In short: as §1

ELK3 = molecular target: T6, ELK3 (Homo sapiens, UniProt P41970 1-407)
T6 sequence: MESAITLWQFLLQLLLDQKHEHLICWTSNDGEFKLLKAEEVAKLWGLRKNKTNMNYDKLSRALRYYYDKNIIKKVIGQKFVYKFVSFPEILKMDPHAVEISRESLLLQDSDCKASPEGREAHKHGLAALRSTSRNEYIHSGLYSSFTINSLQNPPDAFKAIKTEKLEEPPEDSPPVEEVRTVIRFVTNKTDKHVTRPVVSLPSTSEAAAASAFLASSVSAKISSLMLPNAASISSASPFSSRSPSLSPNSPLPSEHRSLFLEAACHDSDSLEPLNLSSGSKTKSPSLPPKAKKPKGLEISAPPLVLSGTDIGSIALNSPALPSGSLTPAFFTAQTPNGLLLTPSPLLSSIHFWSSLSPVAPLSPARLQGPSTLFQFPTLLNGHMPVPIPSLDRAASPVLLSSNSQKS
In short: as §1

Sequence: ACTTGT
- binding signal (FLI1): 1.27 fold enrichment (6-mer frequency, TF over GST control)
- binding signal (ELK1): 1.35 fold enrichment (6-mer frequency, TF over GST control)
- binding signal (GABPA): 1.29 fold enrichment (6-mer frequency, TF over GST control)
- binding signal (ERG): 1.15 fold enrichment (6-mer frequency, TF over GST control)
- binding signal (ELF1): 1.29 fold enrichment (6-mer frequency, TF over GST control)
- binding signal (EHF): 1.31 fold enrichment (6-mer frequency, TF over GST control)
- binding signal (SPI1): 1.3 fold enrichment (6-mer frequency, TF over GST control)
- binding signal (SPIB): 1.45 fold enrichment (6-mer frequency, TF over GST control)
- binding signal (ELK3): 1.31 fold enrichment (6-mer frequency, TF over GST control)

Sequence: CCTGCA
- binding signal (FLI1): 1.28 fold enrichment (6-mer frequency, TF over GST control)
- binding signal (ELK1): 1.3 fold enrichment (6-mer frequency, TF over GST control)
- binding signal (GABPA): 1.19 fold enrichment (6-mer frequency, TF over GST control)
- binding signal (ERG): 1.23 fold enrichment (6-mer frequency, TF over GST control)
- binding signal (ELF1): 1.36 fold enrichment (6-mer frequency, TF over GST control)
- binding signal (EHF): 1.42 fold enrichment (6-mer frequency, TF over GST control)
- binding signal (SPI1): 1.17 fold enrichment (6-mer frequency, TF over GST control)
- binding signal (SPIB): 1.24 fold enrichment (6-mer frequency, TF over GST control)
- binding signal (ELK3): 1.23 fold enrichment (6-mer frequency, TF over GST control)

Sequence: TCACAT
- binding signal (FLI1): 1.23 fold enrichment (6-mer frequency, TF over GST control)
- binding signal (ELK1): 1.25 fold enrichment (6-mer frequency, TF over GST control)
- binding signal (GABPA): 1.23 fold enrichment (6-mer frequency, TF over GST control)
- binding signal (ERG): 1.29 fold enrichment (6-mer frequency, TF over GST control)
- binding signal (ELF1): 1.32 fold enrichment (6-mer frequency, TF over GST control)
- binding signal (EHF): 1.27 fold enrichment (6-mer frequency, TF over GST control)
- binding signal (SPI1): 1.32 fold enrichment (6-mer frequency, TF over GST control)
- binding signal (SPIB): 1.19 fold enrichment (6-mer frequency, TF over GST control)
- binding signal (ELK3): 1.24 fold enrichment (6-mer frequency, TF over GST control)

From publication PMC7862700, “An all-to-all approach to the identification of sequence-specific readers for epigenetic DNA modifications on cytosine”
